Measured values as given in PubChem BioAssay (NCATS).
Results filed as inconclusive are left out. The source made the active and inactive calls. Calls follow the shape of the dose curve; as a rule, active = well fitted curve in the direction sought with a large enough effect; inconclusive = small, poorly fitted or top-dose-only effect, or another doubt; inactive = no such curve, though single readings can be large; an effect the other way counts as inactive or inconclusive. Where a SMILES comes first, the peptide text is derived from it. Bridges are numbered along the chain shown (N, C = ends). [ ]: non-standard residue; d: D form. hArg = N=C(N)NCCCC[C@H](N)C(=O)O; Mpa = O=C(O)CCS

Legend:
[1] = qHTS of pediatric cancer cell lines to identify multiple opportunities for drug repurposing: Primary screen for U-2 OS cells (AID 1347096); also: nearly all actives have a fitted effect of over 50% in size
In short: (§1)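 Viability after 48 h compound treatment at 37C, 500-1,000 cells/well, read as ATP luminescence with CellTiter-Glo. Primary screens used 11-point (MIPE, 0.78 nM-46 µM) or 8-point (NPC, 0.59 nM-46 µM) final concentrations; follow-up screens used 11-point dilutions.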

[2] = qHTS of pediatric cancer cell lines to identify multiple opportunities for drug repurposing: Primary screen for Saos-2 cells (AID 1347097); also: nearly all actives have a fitted effect of over 40% in size
In short: (§2)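 CRCs from 8- or 11-point titrations (lowest final 0.59 nM NPC, 0.78 nM MIPE). Cell viability: CellTiter-Glo after 48 h incubation, 15 min room-temperature development, luminescence imaging.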

[3] = qHTS of pediatric cancer cell lines to identify multiple opportunities for drug repurposing: Primary screen for SK-N-SH cells (AID 1347098);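 also: DMSO served as neutral control and bortezomib at 2.3 µM as positive control; nearly all actives have a fitted effect of over 65% in size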
In short: (§3)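 Cells (500-1,000/well) rested 5 h, then received compounds for 48 h; metabolically active cells were measured by CellTiter-Glo luminescence. Final concentrations spanned up to 46 µM (MIPE, 11-point) or 0.59 nM-46 µM (NPC, 8-point) in primary screens, 11-point in follow-ups.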

[4] = qHTS of pediatric cancer cell lines to identify multiple opportunities for drug repurposing: Primary screen for NB1643 cells (AID 1347099); also: nearly all actives have a fitted effect of over 50% in size
In short: as §2

[5] = qHTS of pediatric cancer cell lines to identify multiple opportunities for drug repurposing: Primary screen for LAN-5 cells (AID 1347100)
In short: as §1

[6] = qHTS of pediatric cancer cell lines to identify multiple opportunities for drug repurposing: Primary screen for BT-12 cells (AID 1347101); also: nearly all actives have a fitted effect of over 25% in size
In short: as §3

[7] = qHTS of pediatric cancer cell lines to identify multiple opportunities for drug repurposing: Primary screen for Rh18 cells (AID 1347102); also: nearly all actives have a fitted effect of over 65% in size
In short: as §1

[8] = qHTS of pediatric cancer cell lines to identify multiple opportunities for drug repurposing: Primary screen for OHS-50 cells (AID 1347103); also: nearly all actives have a fitted effect of over 40% in size
In short: as §3

[9] = qHTS of pediatric cancer cell lines to identify multiple opportunities for drug repurposing: Primary screen for RD cells (AID 1347104); also: nearly all actives have a fitted effect of over 55% in size
In short: as §2

[10] = qHTS of pediatric cancer cell lines to identify multiple opportunities for drug repurposing: Primary screen for MG 63 (6-TG R) cells (AID 1347105); also: nearly all actives have a fitted effect of over 50% in size
In short: as §2

Measured: Potency

Cc1ccc(S(=O)(=O)NC(=O)NC2CCCCCCC2)cc1
inactive: all assays above

COC(=O)c1ccc(O)cc1
inactive: all assays above

Cc1cc(C)nc(NS(=O)(=O)c2ccc(N)cc2)n1
inactive: all assays above

CCN[C@H]1CN(CCCOC)S(=O)(=O)c2sc(S(N)(=O)=O)cc21
inactive: all assays above

CN[C@@H]1[C@H](O)[C@H](NC)[C@H]2O[C@@]3(O)C(=O)C[C@@H](C)O[C@H]3O[C@@H]2[C@H]1O
inactive: all assays above

CC(C)CCCC(C)CCCC(C)CCCCC(C)CCCC(C)CCCC(C)C (centres undefined)
inactive: all assays above

O=S1(=O)OC(c2ccc(O)cc2)(c2ccc(O)cc2)c2ccccc21
inactive: all assays above

O=C(NCN1CCOCC1)c1cnccn1
inactive: all assays above

CC1(C)[C@@H](OC(=O)CCC(=O)O)CC[C@]2(C)[C@H]3C(=O)C=C4[C@@H]5C[C@@](C)(C(=O)O)CC[C@]5(C)CC[C@@]4(C)[C@]3(C)CC[C@@H]12
inactive: all assays above

O=C(O)CCCc1ccccc1
inactive: all assays above

C=CCN1C[C@H](C(=O)N(CCCN(C)C)C(=O)NCC)C[C@@H]2c3cccc4[nH]cc(c34)C[C@H]21
inactive: all assays above

CCOc1ccc(C(=O)OCCN(CC)CC)cc1
inactive: all assays above

Cc1ncc(CO)c(CN)c1O
inactive: all assays above

NC(=O)NS(=O)(=O)c1ccc(N)cc1
not listed: [10]
inactive: all other assays above

C=CCOc1ccccc1OCC(O)CNC(C)C (centres undefined)
inactive: all assays above

NC(=O)c1ccc([N+](=O)[O-])cc1Cl
inactive: all assays above

O=c1[nH]c(=O)n([C@H]2C[C@H](O)[C@@H](CO)O2)cc1I
inactive: all assays above

Nc1ccc(S(=O)(=O)c2ccc(N)cc2)cc1
inactive: all assays above

CCCCCCCCCCCCCCCCC(C(=O)O)C(O)(CC(=O)O)C(=O)O (centres undefined)
inactive: all assays above

CCOC(=O)OC(C)OC(=O)[C@@H]1N2C(=O)[C@@H](NC(=O)[C@H](N)c3ccccc3)[C@H]2SC1(C)C (some centres undefined)
inactive: all assays above

Cc1cccc(C(=O)O)c1O
inactive: all assays above

NC(=O)[C@@H]1CSSCCC(=O)N[C@@H](CCCCN=C(N)N)C(=O)NCC(=O)N[C@@H](CC(=O)O)C(=O)N[C@@H](Cc2c[nH]c3ccccc23)C(=O)N2CCC[C@H]2C(=O)N1 ([Mpa][hArg]GDWPC-NH2; disulfide 1-7)
inactive: all assays above

CNc1c2c(nn1C)CCCC2
inactive: all assays above

O=C(O)c1ccc[n+]([O-])c1
inactive: all assays above

CC(C)=CCC/C(C)=C/CO
inactive: all assays above

CC(=O)Nc1ccccc1
inactive: all assays above

CCOC(N)=O
inactive: all assays above

NC(=O)CCCCC1CCSS1 (centres undefined)
inactive: all assays above

CC(=O)N[C@H]1[C@H]([C@H](O)[C@H](O)CO)OC(C(=O)O)=C[C@@H]1N=C(N)N
inactive: all assays above

CCN(CC)CC1CCCCN1CC(=O)N1c2ccccc2C(=O)Nc2cccnc21 (centres undefined)
inactive: all assays above

C[C@H]1COc2c(C3(N)CC3)c(F)cc3c(=O)c(C(=O)O)cn1c23
inactive: all assays above

O=C(O)c1ccccc1OP(=O)(O)O
inactive: all assays above

c1ccc2[nH]ccc2c1
inactive: all assays above

C=CCNC(N)=S
inactive: all assays above

NS(=O)(=O)c1ccc(NC(=O)CCC(=O)O)cc1
inactive: all assays above

CCCNC(C)(C)COC(=O)c1ccccc1
inactive: all assays above

O=C1c2ccccc2C(=O)C1c1ccc(Br)cc1
inactive: all assays above

CC(CSC(=O)c1ccccc1)C(=O)N1C[C@@H](Sc2ccccc2)C[C@H]1C(=O)O (some centres undefined)
inactive: all assays above

COc1ccc(C(=O)N2CCN(CC(=O)N3CCOCC3)CC2)cc1
inactive: all assays above

CN1C(=O)CC(c2ccccc2)C1=O (centres undefined)
inactive: all assays above

O=C(O)c1ccc(OCCCOc2ccc(C(=O)O)cc2)cc1
inactive: all assays above

CN1CC(=O)NC1=N
inactive: all assays above

CC(=O)NS(=O)(=O)c1ccc(N)cc1
inactive: all assays above

CCCCCOC(=O)Nc1nc(=O)n([C@@H]2O[C@H](C)[C@@H](O)[C@H]2O)cc1F
inactive: all assays above

CC(C)=CCC[C@@](C)(O)[C@H]1CC=C(C)CC1
inactive: all assays above

NNc1nnc(NN)c2ccccc12
inactive: all assays above
